# Results filed as inconclusive are left out. The source made the active and inactive calls. The calls were made as follows: active = hit-call score of the fitted dose curve at least 0.9, where 1 is the maximum; inconclusive = response in the unintended direction; inactive = score below 0.9.
# Target: human Retinoic Acid Receptor gamma (RARg), RARG (gene 5916) (UniProt P13631)
# Assay: ATG_RARg_TRANS: Attagene TRANS-FACTORIAL HepG2 Assay for human Retinoic Acid Receptor gamma (RARg) (AID 2283009);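 as to AC50: AC50 is for reporter induction above DMSO meaning RARg activation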
# Method in brief: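 Transactivation of exogenous RARg-Gal4 fusion measured as reporter transcript induction after 24 h in transfected HepG2 cells. RNA reverse-transcribed, amplified, fluorescently labeled and resolved by capillary electrophoresis; increase relative to DMSO.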
# Chain of human Retinoic Acid Receptor gamma (RARg), RARG (gene 5916) (P13631 whole entry, looked up): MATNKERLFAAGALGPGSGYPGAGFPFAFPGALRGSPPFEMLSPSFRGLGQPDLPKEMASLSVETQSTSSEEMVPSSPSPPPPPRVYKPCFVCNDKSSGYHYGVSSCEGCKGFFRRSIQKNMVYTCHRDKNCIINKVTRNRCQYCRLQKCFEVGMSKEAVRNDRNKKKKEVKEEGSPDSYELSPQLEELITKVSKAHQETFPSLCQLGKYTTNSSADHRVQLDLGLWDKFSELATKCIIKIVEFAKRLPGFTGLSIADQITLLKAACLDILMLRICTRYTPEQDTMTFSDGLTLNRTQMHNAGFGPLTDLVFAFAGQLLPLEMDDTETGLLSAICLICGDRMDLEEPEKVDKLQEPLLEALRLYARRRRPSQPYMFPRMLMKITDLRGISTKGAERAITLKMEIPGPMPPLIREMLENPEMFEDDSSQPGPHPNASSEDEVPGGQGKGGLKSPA
Compound,outcome,AC50
Cc1cccc2c1ccc1ccccc12,inactive,–
CCCCCCCCCCCCCCCCCC[N+](C)(C)Cc1ccccc1,–,89.2 µM (active)
O=C(OC(=O)C(F)(F)C(F)(F)F)C(F)(F)C(F)(F)F,inactive,–
CCCCCCC(C)(C)C(=O)O,inactive,–
CCCCCCCCCCCC[N+](C)(C)CCCCCCCCCCCC,–,27.3 µM (active)
CC1COCc2cc3c(cc21)C(C)(C)C(C)C3(C)C (stereo not given),inactive,–
CCOC(C)=O,inactive,–
Cc1ccccc1C(OCCN(C)C)c1ccccc1 (stereo not given),inactive,–
O=C(O)C(F)(F)OC(F)(F)C(F)(F)OC(F)(F)C(F)(F)OC(F)(F)C(F)(F)C(F)(F)C(F)(F)F,inactive,–
COC(=O)C(F)(F)C(F)(F)C(F)(F)C(F)(F)C(F)(F)F,inactive,–
Oc1cc2ccccc2cc1O,inactive,–
O=C1c2ccccc2C(=O)c2c(O)c(O)cc(O)c21,inactive,–
CCOC=C(C(=O)OCC)C(=O)OCC,inactive,–
OCC1CCC(CO)CC1 (stereo not given),inactive,–
FC(F)(F)C1(F)C(F)(F)C(F)(F)C(F)(F)C(F)(C(F)(F)F)C1(F)F (stereo not given),inactive,–
CCc1cccc(CC)c1N(COC)C(=O)CS(=O)(=O)O,inactive,–
c1cnc2c(c1)ccc1cccnc12,inactive,–
O=C(c1cc(O)c(O)c(O)c1)c1ccc(O)c(O)c1O,inactive,–
CCCCCCOC(=O)c1ccc(O)cc1,inactive,–
NNc1nc(-c2ccc([N+](=O)[O-])cc2)cs1,inactive,–
C[N+](C)(CCCNS(=O)(=O)CCC(F)(F)C(F)(F)C(F)(F)C(F)(F)C(F)(F)C(F)(F)F)CC(=O)[O-],inactive,–
O=C(NCc1ncc(C(F)(F)F)cc1Cl)c1c(Cl)cccc1Cl,inactive,–
CCCCN(C)C,inactive,–

# Target: human RAR-related Orphan Receptor beta (RORb), RORB (gene 6096) (UniProt Q92753)
# Assay: ATG_RORb_TRANS: Attagene TRANS-FACTORIAL HepG2 Assay for human RAR-related Orphan Receptor beta (RORb) (AID 2283010)
# Method in brief: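 Read-out is reporter mRNA induction, quantified by RT-PCR with fluorescent capillary electrophoresis, 24 h post-dose in transiently transfected HepG2 expressing exogenous NR-Gal4 chimera. Activity fitted upward versus DMSO.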
# Chain of human RAR-related Orphan Receptor beta (RORb), RORB (gene 6096) (Q92753 whole entry, looked up): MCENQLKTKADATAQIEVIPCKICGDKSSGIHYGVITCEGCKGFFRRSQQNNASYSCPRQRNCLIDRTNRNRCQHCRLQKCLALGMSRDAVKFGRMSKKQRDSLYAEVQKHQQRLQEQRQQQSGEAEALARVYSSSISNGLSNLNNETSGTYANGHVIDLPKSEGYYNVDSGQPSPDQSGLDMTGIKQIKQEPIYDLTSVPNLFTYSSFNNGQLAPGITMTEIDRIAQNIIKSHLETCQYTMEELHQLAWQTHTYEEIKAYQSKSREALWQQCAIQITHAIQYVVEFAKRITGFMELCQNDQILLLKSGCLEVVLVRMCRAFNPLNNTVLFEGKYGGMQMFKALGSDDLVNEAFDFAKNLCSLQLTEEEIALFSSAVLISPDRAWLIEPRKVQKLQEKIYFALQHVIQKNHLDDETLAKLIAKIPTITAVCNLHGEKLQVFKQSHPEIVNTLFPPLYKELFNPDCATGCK
row,Compound,outcome
1,Cc1cccc2c1ccc1ccccc12,inactive
2,Cc1ccc2ccc3ccc(C)cc3c2c1,inactive
3,CCCCCCCCCCCC[N+](C)(C)CCCCCCCCCCCC,inactive
4,CCOC(C)=O,inactive
5,O=C(NO)c1ccccc1,inactive
6,O=c1cc(-c2ccccc2)oc2ccc3ccccc3c12,inactive
7,O=C(O)C(F)(F)OC(F)(F)C(F)(F)OC(F)(F)C(F)(F)OC(F)(F)C(F)(F)C(F)(F)C(F)(F)F,inactive
8,CC1=NN(c2ccccc2)C(=O)C1,inactive
9,O=C(O)CCC(F)(F)C(F)(F)C(F)(F)C(F)(F)C(F)(F)F,inactive
10,Oc1cc2ccccc2cc1O,inactive
11,NC(=NCCCCCCN=C(N)/N=C(\N)Nc1ccc(Cl)cc1)/N=C(\N)Nc1ccc(Cl)cc1,inactive
12,O=C1c2ccccc2C(=O)c2c(O)c(O)cc(O)c21,inactive
13,c1cc2cccc3c4cccc5cccc(c(c1)c23)c54,inactive
14,c1cnc2c(c1)ccc1cccnc12,inactive
15,O=C(c1cc(O)c(O)c(O)c1)c1ccc(O)c(O)c1O,inactive
16,FC(F)(F)N1C(F)(F)C(F)(F)OC(F)(F)C1(F)F,inactive
17,CCC(C)c1ccccc1O (stereo not given),inactive
18,O=P(O)(O)CCC(F)(F)C(F)(F)C(F)(F)C(F)(F)C(F)(F)C(F)(F)C(F)(F)C(F)(F)F,inactive
19,CCCCN(C)C,inactive

# Target: human RAR-related Orphan Receptor gamma (RORg), RORC (gene 6097) (UniProt P51449)
# Assay: ATG_RORg_TRANS: Attagene TRANS-FACTORIAL HepG2 Assay for human RAR-related Orphan Receptor gamma (RORg) (AID 2283011)
# Method in brief: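 Chimeric RORg-Gal4 transactivation in transfected HepG2; 24 h exposure; RT-PCR/capillary electrophoresis readout of reporter mRNA, DMSO baseline.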
# Chain of human RAR-related Orphan Receptor gamma (RORg), RORC (gene 6097) (P51449 whole entry, looked up): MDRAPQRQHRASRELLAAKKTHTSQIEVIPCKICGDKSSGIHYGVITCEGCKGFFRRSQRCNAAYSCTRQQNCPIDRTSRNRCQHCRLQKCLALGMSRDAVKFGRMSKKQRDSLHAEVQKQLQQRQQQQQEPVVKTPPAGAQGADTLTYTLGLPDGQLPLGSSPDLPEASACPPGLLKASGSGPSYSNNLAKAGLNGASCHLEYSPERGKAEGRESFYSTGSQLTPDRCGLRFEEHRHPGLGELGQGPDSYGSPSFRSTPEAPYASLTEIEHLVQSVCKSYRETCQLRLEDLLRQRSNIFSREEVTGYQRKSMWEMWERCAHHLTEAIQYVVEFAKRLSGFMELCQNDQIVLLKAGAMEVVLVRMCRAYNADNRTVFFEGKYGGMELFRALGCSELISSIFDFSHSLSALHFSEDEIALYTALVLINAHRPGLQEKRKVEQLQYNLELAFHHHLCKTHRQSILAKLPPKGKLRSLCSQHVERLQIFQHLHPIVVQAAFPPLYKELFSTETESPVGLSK
row,Compound,outcome
1,CCCCCCCCCCCCCCCCCC[N+](C)(C)Cc1ccccc1,inactive
2,O=C(OC(=O)C(F)(F)C(F)(F)F)C(F)(F)C(F)(F)F,inactive
3,Cc1ccc2ccc3ccc(C)cc3c2c1,inactive
4,CCCCCCC(C)(C)C(=O)O,inactive
5,CCOC(C)=O,inactive
6,O=C(NO)c1ccccc1,inactive
7,O=c1cc(-c2ccccc2)oc2ccc3ccccc3c12,inactive
8,O=C(O)C(F)(F)OC(F)(F)C(F)(F)OC(F)(F)C(F)(F)OC(F)(F)C(F)(F)C(F)(F)C(F)(F)F,inactive
9,CC1=NN(c2ccccc2)C(=O)C1,inactive
10,Oc1cc2ccccc2cc1O,inactive
11,NC(=NCCCCCCN=C(N)/N=C(\N)Nc1ccc(Cl)cc1)/N=C(\N)Nc1ccc(Cl)cc1,inactive
12,c1cc2cccc3c4cccc5cccc(c(c1)c23)c54,inactive
13,c1cnc2c(c1)ccc1cccnc12,inactive
14,O=C(c1cc(O)c(O)c(O)c1)c1ccc(O)c(O)c1O,inactive
15,FC(F)(F)N1C(F)(F)C(F)(F)OC(F)(F)C1(F)F,inactive
16,CCC(C)c1ccccc1O (stereo not given),inactive
17,O=P(O)(O)CCC(F)(F)C(F)(F)C(F)(F)C(F)(F)C(F)(F)C(F)(F)C(F)(F)C(F)(F)F,inactive
18,CCCCN(C)C,inactive

# Reference: PubChem BioAssay (EPA / NIEHS)
